For one experiment, the system named is Mel-DCC-11. Put plainly: cell viability relative to DMSO control (fraction of DMSO control); higher = less cytotoxic, active = 0.5 or less. Particulars: 1 µM; 120 h. The method, boiled down:
(§1)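 Cells in 40 µl per well went into 384-well plates pre-spotted acoustically with a TargetMol library of 315 approved anti-cancer drugs, each at 1 µM in duplicate, for 120 h. Seeding was 2500/well for NHEM-hTERT immortalized melanocytes and 1500/well for patient-derived Mel-DCC-11 and its resistant subline Mel-DCC-11-R, which was run alone and with 8 µM of its selecting drug. Luminescence was read with ATPlite 1step. Viability was normalised to vehicle-treated controls and averaged over duplicates.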

For another experiment, the system named is NHEM-hTERT. The experiment is described as above. Particulars: 1 µM; 120 h. The essentials:
as §1

The next experiment concerns Mel-DCC-11-R. Put plainly: cell viability relative to DMSO control (fraction of DMSO control); higher = less cytotoxic, active = 0.8 or less. Conditions: 1 µM, 120 h. The essentials:
as §1

A number with no mark means an inactive call.

On to `CCc1cc2c(cc1N1CCC(N3CCOCC3)CC1)C(C)(C)c1[nH]c3cc(C#N)ccc3c1C2=O` [Alectinib], for which the cell viability was 1.2 with Mel-DCC-11, 0.977 with NHEM-hTERT, 1.12 with Mel-DCC-11-R (vemurafenib co-treatment 0 µM) and 0.888 with Mel-DCC-11-R (vemurafenib co-treatment 8 µM).

Consider `CNNCc1ccc(C(=O)NC(C)C)cc1.Cl` [Procarbazine hydrochloride], for which the cell viability in the experiment on Mel-DCC-11 is 1.18; in the experiment with NHEM-hTERT it was 1.13; with Mel-DCC-11-R (vemurafenib co-treatment 0 µM), 1.04; in the experiment with Mel-DCC-11-R (vemurafenib co-treatment 8 µM), 1.25.

As to `CCN(CC)CCNC(=O)c1c(C)[nH]c(/C=C2\C(=O)Nc3ccc(F)cc32)c1C.C[C@@H](CC(=O)O)C(=O)O` [Sunitinib Malate], the cell viability with Mel-DCC-11 is 0.864; in the experiment on NHEM-hTERT, 1.03; with Mel-DCC-11-R (vemurafenib co-treatment 0 µM) it was 1.08; in the experiment on Mel-DCC-11-R (vemurafenib co-treatment 8 µM), 0.927.

Regarding `C#Cc1cccc(Nc2ncnc3cc(OCCOC)c(OCCOC)cc23)c1` [Erlotinib], the cell viability was 1.26 in the experiment on Mel-DCC-11, 1.02 in the experiment with NHEM-hTERT, 1.03 in the experiment on Mel-DCC-11-R (vemurafenib co-treatment 0 µM) and 0.732 (active) in the experiment on Mel-DCC-11-R (vemurafenib co-treatment 8 µM).

For `COC(=O)c1cc(OC)c2c(c1-c1c(CO)cc(OC)c3c1OCO3)OCO2` [Bicyclol], the cell viability in the experiment with Mel-DCC-11 is 1.13; with NHEM-hTERT it was 1.12; in the experiment with Mel-DCC-11-R (vemurafenib co-treatment 0 µM) it was 0.998; with Mel-DCC-11-R (vemurafenib co-treatment 8 µM), 1.1.

Regarding `O=C(NC(Cc1cc(=O)[nH]c2ccccc12)C(=O)O)c1ccc(Cl)cc1` (centres undefined) [Rebamipide], the cell viability in the experiment with Mel-DCC-11 was 1.15; in the experiment on NHEM-hTERT it was 1; with Mel-DCC-11-R (vemurafenib co-treatment 0 µM) it was 0.995; in the experiment on Mel-DCC-11-R (vemurafenib co-treatment 8 µM) it was 1.24.

Take `CC1(COc2ccc3c(c2)ncn3-c2ccc3cccc(N4CCC(N)CC4)c3n2)COC1` [Crenolanib]: the cell viability was 1.81 with Mel-DCC-11, 0.873 in the experiment on NHEM-hTERT, 1.26 in the experiment with Mel-DCC-11-R (vemurafenib co-treatment 0 µM) and 1.35 in the experiment on Mel-DCC-11-R (vemurafenib co-treatment 8 µM).

For `CC(C)NCC(O)COc1cccc2ccccc12.Cl` (centres undefined) [Propranolol hydrochloride], the cell viability is 1.12 in the experiment with Mel-DCC-11, 1.16 in the experiment with NHEM-hTERT, 0.858 with Mel-DCC-11-R (vemurafenib co-treatment 0 µM) and 1.06 in the experiment with Mel-DCC-11-R (vemurafenib co-treatment 8 µM).

Turning to `COC(=O)C[C@](O)(CCCC(C)(C)O)C(=O)O[C@@H]1C(OC)=CC23CCCN2CCc2cc4c(cc2[C@H]13)OCO4` (some centres undefined) [Homoharringtonine], the cell viability in the experiment on Mel-DCC-11 was 0.0644 (active); in the experiment on NHEM-hTERT, 0.228 (active); in the experiment on Mel-DCC-11-R (vemurafenib co-treatment 0 µM), 0.0454 (active); with Mel-DCC-11-R (vemurafenib co-treatment 8 µM), 0.0543 (active).

With `CN(C)C(=O)c1cc2cnc(Nc3ccc(N4CCNCC4)cn3)nc2n1C1CCCC1` [Ribociclib], the cell viability was 0.584 in the experiment on Mel-DCC-11, 0.989 in the experiment on NHEM-hTERT, 1.25 with Mel-DCC-11-R (vemurafenib co-treatment 0 µM) and 1.21 with Mel-DCC-11-R (vemurafenib co-treatment 8 µM).

On to `CC(=O)Nc1cccc(-n2c(=O)n(C3CC3)c(=O)c3c(Nc4ccc(I)cc4F)n(C)c(=O)c(C)c32)c1` [Trametinib], for which the cell viability in the experiment with Mel-DCC-11 was 0.0655 (active); in the experiment on NHEM-hTERT it was 0.453 (active); in the experiment with Mel-DCC-11-R (vemurafenib co-treatment 0 µM), 0.206 (active); in the experiment with Mel-DCC-11-R (vemurafenib co-treatment 8 µM), 0.165 (active).

Take `CC1(C)CCC(CN2CCN(c3ccc(C(=O)NS(=O)(=O)c4ccc(NCC5CCOCC5)c([N+](=O)[O-])c4)c(Oc4cnc5[nH]ccc5c4)c3)CC2)=C(c2ccc(Cl)cc2)C1`: the cell viability was 1.42 with Mel-DCC-11, 0.502 in the experiment with NHEM-hTERT, 1.04 in the experiment with Mel-DCC-11-R (vemurafenib co-treatment 0 µM) and 1.23 with Mel-DCC-11-R (vemurafenib co-treatment 8 µM).

As for `CNC(=O)c1ccc(N2C(=S)N(c3ccc(C#N)c(C(F)(F)F)c3)C(=O)C2(C)C)cc1F` [Enzalutamide], the cell viability is 1.15 with Mel-DCC-11, 1.11 in the experiment with NHEM-hTERT, 0.889 with Mel-DCC-11-R (vemurafenib co-treatment 0 µM) and 1.09 in the experiment on Mel-DCC-11-R (vemurafenib co-treatment 8 µM).

As to `OC[C@H]1O[C@@H](n2cnc3c2NC=NC[C@H]3O)C[C@@H]1O` [Pentostatin], the cell viability in the experiment on Mel-DCC-11 is 1.12; in the experiment with NHEM-hTERT, 1.1; in the experiment on Mel-DCC-11-R (vemurafenib co-treatment 0 µM) it was 0.905; in the experiment on Mel-DCC-11-R (vemurafenib co-treatment 8 µM), 1.2.

On to `CC(C)C(=O)Nc1ccc([N+](=O)[O-])c(C(F)(F)F)c1` [Flutamide], for which the cell viability in the experiment on Mel-DCC-11 is 1.26; in the experiment with NHEM-hTERT, 1.25; in the experiment on Mel-DCC-11-R (vemurafenib co-treatment 0 µM), 1.1; in the experiment on Mel-DCC-11-R (vemurafenib co-treatment 8 µM), 1.21.

Regarding `CC1=C(/C=C/C(C)=C/C=C/C(C)=C/C=C/C=C(C)/C=C/C=C(C)/C=C/C2=C(C)CCCC2(C)C)C(C)(C)CCC1` [Beta-Carotene], the cell viability is 0.738 with Mel-DCC-11, 0.916 with NHEM-hTERT, 0.829 in the experiment with Mel-DCC-11-R (vemurafenib co-treatment 0 µM) and 0.851 with Mel-DCC-11-R (vemurafenib co-treatment 8 µM).

Consider `C[C@]12CC[C@@H]3c4ccc(O)cc4C[C@@H](CCCCCCCCCS(=O)CCCC(F)(F)C(F)(F)F)[C@H]3[C@@H]1CC[C@@H]2O` (some centres undefined) [Fulvestrant], for which the cell viability in the experiment on Mel-DCC-11 was 1.05; in the experiment on NHEM-hTERT, 0.817; in the experiment with Mel-DCC-11-R (vemurafenib co-treatment 0 µM), 0.987; in the experiment on Mel-DCC-11-R (vemurafenib co-treatment 8 µM) it was 0.809.

Take `CC1(C)O[C@H]2CC(=O)OC[C@]23[C@H]2CC[C@@]4(C)[C@H](c5ccoc5)OC(=O)[C@H]5O[C@]54[C@]2(C)C(=O)C[C@@H]13` [Limonin]: the cell viability was 1.1 in the experiment on Mel-DCC-11 and 1.21 in the experiment on NHEM-hTERT.

In the case of `CCC1(O)C(=O)OCc2c1cc1n(c2=O)Cc2cc3cc(O)ccc3nc2-1` (centres undefined) [Hydroxy Camptothecine], the cell viability is 0.233 (active) in the experiment on Mel-DCC-11, 0.899 with NHEM-hTERT, 0.422 (active) in the experiment with Mel-DCC-11-R (vemurafenib co-treatment 0 µM) and 0.224 (active) in the experiment on Mel-DCC-11-R (vemurafenib co-treatment 8 µM).

(Values after the supplement of paper PMC12808144.)
